According to PubChem BioAssay (NCI):
The panel holds about 83,000 compounds, 20% with a hit somewhere; the sample as a whole holds those more often.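 Cells were grown in 96-well plates and exposed to the test compound at a single concentration for 48 hours; results are reported as percent growth, with values below 10 considered active.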 Unmarked numbers belong to inactive results. Active and inactive are the calls of the source.

Test system: HOP-62 NSCLC
Assay: NCI-60 one-dose screen, 48 h (100 = growth as untreated, 0 = no growth, -100 = all killed)
Conditions: 10 µM unless noted

Q: For `CC(C)OC(=O)OCOP(=O)(OCOC(=O)OC(C)C)C1CCCN(O)C1=O` (stereo not given), which growth is on record?
A: The growth was 13.3%.

Q: With `O=C(/C=C/C12c3ccccc3C(c3ccccc31)C1C(=O)N(c3ccc(Cl)cc3)C(=O)C12)c1ccccn1` (stereo not given) as the compound, how does the growth read?
A: Its growth is 5.06% (active).

Q: Which growth does the source give for `Cc1ccc(S(=O)(=O)N(CC[C@@H]2C[C@H]2c2cc3ccccc3o2)C(=O)NC2CCCCC2)cc1` here?
A: Its growth is 93.1%.

Q: With `COc1cc2c(cc1OC)-c1ccc3cc4c(cc3c1N(CCCN1CCCCC1)C2)OCO4` as the compound, how does the growth read?
A: Its growth is 56%.

Q: For `COc1cc2cc(Oc3ccc(NC(=O)Nc4cc(C(F)(F)F)cc(C(F)(F)F)c4)cc3)c(C)nc2cc1OCCN1CCCCC1`, which growth is on record?
A: Its growth is -50% (active).

Q: With `CCN(CC)CCOC(=O)Nc1ccccc1Cl` as the compound, how does the growth read?
A: The growth was 102%.

Q: For `COc1cc(CNC(=O)/C=C/C=C/c2ccc3c(c2)OCO3)ccc1OCc1cn(-c2ccc(Cl)c(Cl)c2)nn1`, which growth is on record?
A: The growth was -19.8% (active).

Q: With `N#C/C=C(\c1ccc([N+](=O)[O-])cc1)n1nnc2cc(Cl)c(Cl)cc21` as the compound, how does the growth read?
A: The growth was 31.2%.

Q: How did the growth turn out when `CNC(=O)c1c(NC(=O)c2ccc(C(C)(C)C)cc2)sc2c1CCC(=O)C2` was run?
A: The growth was 17%.

Q: How did the growth turn out when `CCCCOc1ccc(NC(=O)n2nc(N=NN(C)C)c3ccc(Cl)cc32)cc1` was run?
A: Its growth is 88.3%.

Q: `CC[C@@H](C[C@H](CCO)c1ccccc1)c1cc2ccccc2o1` was tested. Which growth did it give?
A: The growth was 84.4%.

Q: How did the growth turn out when `N=c1ccn2c(n1)OC1C(O)C(CO)OC12` (stereo not given) was run?
A: The growth was 24.5%.

Q: With `Cc1cc(N2CCCCC2)nc(N(CCNc2ccnc3cc(Cl)ccc23)Cc2ccccn2)n1` as the compound, how does the growth read?
A: The growth was 55.6%.

Q: With `CCOc1ccc2nc(-c3cccc(OCC(=O)NC(C)C)c3)nc(Nc3ccc(-c4cn[nH]c4)cc3)c2c1` as the compound, how does the growth read?
A: The growth was -36.3% (active).

Q: Which growth does the source give for `C=C1C(=O)O[C@H]2[C@H]1CC/C(Cn1cc(CNCCc3c[nH]c4ccc(Cl)cc34)nn1)=C\CC[C@@]1(C)O[C@@H]21` here?
A: Its growth is 78.7%.

Q: With `CS(=O)(=O)c1ccc(-c2nc3cc(Cl)ccc3n2CC(=O)N/N=C/c2ccc(Cl)cc2)cc1` as the compound, how does the growth read?
A: Its growth is 56.4%.

Test system: NCI-H460 lung
Assay: as above
Conditions: 10 µM unless noted

Q: How did the growth turn out when `Nc1ccc(CCCCc2ccccc2)c(Cl)c1` was run?
A: The growth was 102%.

Q: For `Nc1ccc(S(=O)(=O)Nc2ccsc2-c2nc(-c3ccccc3)no2)cc1`, which growth is on record?
A: The growth was 40.1%.

Q: How did the growth turn out when `C=C(CNCCc1ccc(O)cc1)[C@@H]1CC[C@]2(COC3CCCCO3)CC[C@]3(C)[C@H](CC[C@@H]4[C@@]5(C)CCC(NCCO)C(C)(C)[C@@H]5CC[C@]43C)[C@@H]12` (stereo not given in full) was run?
A: Its growth is -79.9% (active).

Q: How did the growth turn out when `OC(COc1cccc2ccccc12)CN1CCN(c2ccccc2)CC1` (stereo not given) was run?
A: Its growth is 106%.

Q: For `Cc1[nH]c(-c2nc3ccccc3[nH]2)c(C)c1C(=O)N1CCc2sccc2C1`, which growth is on record?
A: Its growth is 94.4%.

Q: With `CC(C)n1nc(C#Cc2cccc(NC(=O)c3cccc(C(F)(F)F)c3)c2)c2c(N)ncnc21` as the compound, how does the growth read?
A: The growth was 5.91% (active).

Q: How did the growth turn out when `Cc1cc(NS(=O)(=O)c2ccccc2)c(OS(=O)(=O)c2ccccc2)cc1C` was run?
A: Its growth is 106%.

Q: With `OCCCCc1nccc2c1[nH]c1ccccc12` as the compound, how does the growth read?
A: Its growth is 104%.

Q: Which growth does the source give for `C=C(C)[C@@H]1CC[C@]2(CNCCO)CC[C@]3(C)[C@H](CC[C@@H]4[C@@]5(C)CCC(N)[C@@](C)(CO)[C@@H]5CC[C@]43C)[C@@H]12` (stereo not given in full) here?
A: The growth was -56.4% (active).

Q: `OC(c1cccc(OCc2ccccc2)c1)c1nnc(-c2ccccc2)o1` (stereo not given) was tested. Which growth did it give?
A: The growth was 96%.

Q: Which growth does the source give for `Cl.[Pt].[c-]1ccccc1-c1ccccn1.c1ccc(P(c2ccccc2)C([PH+](c2ccccc2)c2ccccc2)[PH+](c2ccccc2)c2ccccc2)cc1` here?
A: The growth was 5.2% (active).

Q: How did the growth turn out when `COc1cc2c(c(OC)c1OC)C(=O)/C(=C/c1cc(C)c(O)c(C)c1)S2` was run?
A: Its growth is 12.7%.

Q: `O=C(Nc1ccccn1)[C@H](O)[C@@H](O)C(=O)N1CCOCC1` was tested. Which growth did it give?
A: The growth was 105%.

Q: For `CC(C)(C)N1CC(OC(N)=O)C1`, which growth is on record?
A: The growth was 113%.

Q: With `O=C(NC1CCOCC1)c1ccc2c(c1)CN(c1ncc(Cc3cccc(-n4cccn4)c3)s1)CC2` as the compound, how does the growth read?
A: Its growth is 79.9%.

Q: Which growth does the source give for `CN1C[C@@H](c2ccc(Cl)cc2)[C@]2(NC(=S)N(c3ccc(F)c(Cl)c3)C2=O)[C@@]12C(=O)NC1C=CC(Cl)=C[C@H]12` (stereo not given in full) here?
A: Its growth is 32.8%.

Q: Which growth does the source give for `CCCN1CCN(c2ccc3nc(-c4ccc5nc(-c6ccc(OCC)c(OCC)c6)[nH]c5c4)[nH]c3c2)CC1` here?
A: Its growth is -80.3% (active).

Q: `NC(=S)c1csc(CCNC(=O)c2ccccc2)n1` was tested. Which growth did it give?
A: The growth was 109%.

Q: `CCN(CCO)CC(=O)c1cc(Cl)cc(Cl)c1Cl` was tested. Which growth did it give?
A: The growth was 105%.

Q: `C=CC(=O)Nc1cccc(C)c1Nc1cc(-c2cccnc2Cc2c(C)c(OC)cc(OC)c2C)ncn1` was tested. Which growth did it give?
A: Its growth is 4.5% (active).

Q: `N#Cc1c(NC(=O)c2ccccc2I)sc2c1CCCC2` was tested. Which growth did it give?
A: Its growth is 17.8%.

Q: With `C#CC[C@H](N)C(=O)O` as the compound, how does the growth read?
A: The growth was 104% [20 µM].

Q: How did the growth turn out when `COc1ccc(-n2ncn(CCCCCCn3cnn(-c4ccc(OC)cc4)c3=O)c2=O)cc1` was run?
A: Its growth is 103%.

Q: Which growth does the source give for `CC(C)OC(=O)OCOP(=O)(OCOC(=O)OC(C)C)C1CCCN(O)C1=O` (stereo not given) here?
A: The growth was 17%.

Q: With `O=C(/C=C/C12c3ccccc3C(c3ccccc31)C1C(=O)N(c3ccc(Cl)cc3)C(=O)C12)c1ccccn1` (stereo not given) as the compound, how does the growth read?
A: The growth was -32.3% (active).

Q: For `Cc1ccc(S(=O)(=O)N(CC[C@@H]2C[C@H]2c2cc3ccccc3o2)C(=O)NC2CCCCC2)cc1`, which growth is on record?
A: Its growth is 104%.

Q: For `COc1cc2c(cc1OC)-c1ccc3cc4c(cc3c1N(CCCN1CCCCC1)C2)OCO4`, which growth is on record?
A: The growth was 29.1%.

Q: How did the growth turn out when `COc1cc2cc(Oc3ccc(NC(=O)Nc4cc(C(F)(F)F)cc(C(F)(F)F)c4)cc3)c(C)nc2cc1OCCN1CCCCC1` was run?
A: Its growth is -78% (active).

Q: How did the growth turn out when `CCN(CC)CCOC(=O)Nc1ccccc1Cl` was run?
A: The growth was 104%.

Q: For `COc1cc(CNC(=O)/C=C/C=C/c2ccc3c(c2)OCO3)ccc1OCc1cn(-c2ccc(Cl)c(Cl)c2)nn1`, which growth is on record?
A: Its growth is -57.5% (active).

Q: How did the growth turn out when `N#C/C=C(\c1ccc([N+](=O)[O-])cc1)n1nnc2cc(Cl)c(Cl)cc21` was run?
A: Its growth is -8.66% (active).

Q: With `CNC(=O)c1c(NC(=O)c2ccc(C(C)(C)C)cc2)sc2c1CCC(=O)C2` as the compound, how does the growth read?
A: Its growth is 1.8% (active).

Q: With `CCCCOc1ccc(NC(=O)n2nc(N=NN(C)C)c3ccc(Cl)cc32)cc1` as the compound, how does the growth read?
A: Its growth is 110%.

Q: `CC[C@@H](C[C@H](CCO)c1ccccc1)c1cc2ccccc2o1` was tested. Which growth did it give?
A: Its growth is 100%.

Q: With `N=c1ccn2c(n1)OC1C(O)C(CO)OC12` (stereo not given) as the compound, how does the growth read?
A: Its growth is -9.72% (active).

Q: `Cc1cc(N2CCCCC2)nc(N(CCNc2ccnc3cc(Cl)ccc23)Cc2ccccn2)n1` was tested. Which growth did it give?
A: Its growth is 41.5%.

Q: With `CCOc1ccc2nc(-c3cccc(OCC(=O)NC(C)C)c3)nc(Nc3ccc(-c4cn[nH]c4)cc3)c2c1` as the compound, how does the growth read?
A: Its growth is -37.9% (active).

Q: With `C=C1C(=O)O[C@H]2[C@H]1CC/C(Cn1cc(CNCCc3c[nH]c4ccc(Cl)cc34)nn1)=C\CC[C@@]1(C)O[C@@H]21` as the compound, how does the growth read?
A: Its growth is 99%.

Q: How did the growth turn out when `CS(=O)(=O)c1ccc(-c2nc3cc(Cl)ccc3n2CC(=O)N/N=C/c2ccc(Cl)cc2)cc1` was run?
A: The growth was 48.7%.
